# Laboratory results reported in the antibiotic and cytotoxicity screens of Wong et al. (2023).
# Among all 39,000 compounds or so, about 3,300 (8.5%) were called active. What follows is part of a selection rich in actives, with near analogues and random picks from the rest.
# System: HepG2
# Assay: cytotoxicity call (relative viability < 0.9)
# Conditions: 10 µM
row,Structure (SMILES),cytotoxicity call
1,C[C@@H]1CCCCO[C@@H](CN(C)Cc2ccc(Cl)c(Cl)c2)[C@@H](C)CN([C@@H](C)CO)C(=O)c2cc(NC(=O)Nc3ccc(C(F)(F)F)cc3)ccc2O1,inactive
2,C[C@@H]1CN([C@@H](C)CO)C(=O)c2cc(NS(=O)(=O)c3ccccc3)ccc2O[C@@H](C)CCCCO[C@@H]1CN(C)C(=O)Nc1cccc2ccccc12,inactive
3,CCc1c(C(=O)OC)nnc2cc(C)nn12,inactive
4,C[C@@H]1CN([C@@H](C)CO)C(=O)Cc2cc(NC(=O)Cn3cnnn3)ccc2O[C@@H]1CN(C)Cc1ccc(-c2ccccc2)cc1,inactive
5,CCOC(=O)N(C)C[C@@H]1OCc2cn(nn2)CCCC(=O)N([C@@H](C)CO)C[C@@H]1C,inactive
6,C[C@H](CO)N1C[C@H](C)[C@@H](CN(C)S(=O)(=O)c2cccs2)OCCCC[C@H](C)Oc2ccc(NS(=O)(=O)c3ccc(Cl)cc3)cc2C1=O,active
7,C[C@@H]1CCCCO[C@H](CN(C)C(=O)Nc2ccc(C(F)(F)F)cc2)[C@@H](C)CN([C@@H](C)CO)C(=O)c2cc(NC(=O)Nc3ccc(C(F)(F)F)cc3)ccc2O1,inactive
8,Cc1ccc(S(=O)(=O)N(C)C[C@@H]2Oc3cc(Br)ccc3S(=O)(=O)N([C@H](C)CO)C[C@@H]2C)cc1,inactive
9,CO[C@@H]1CN(C)C(=O)c2ccc(NS(=O)(=O)CC(F)(F)F)cc2OC[C@@H](C)N(C(=O)c2ccc3c(c2)OCO3)C[C@@H]1C,inactive
10,C[C@@H]1CN([C@H](C)CO)C(=O)c2cc(NC(=O)Nc3ccccc3)ccc2O[C@@H](C)CCCCO[C@H]1CN(C)C(=O)Cc1ccccc1,inactive
11,Cc1ccc(S(=O)(=O)Nc2ccc3c(c2)C(=O)N([C@H](C)CO)C[C@@H](C)[C@@H](CN(C)C(=O)Nc2ccc4c(c2)OCO4)OCCCC[C@H](C)O3)cc1,inactive
12,Cc1ccc(S(=O)(=O)Nc2ccc3c(c2)C(=O)N([C@H](C)CO)C[C@@H](C)[C@H](CN(C)Cc2ccc(Cl)c(Cl)c2)OCCCC[C@H](C)O3)cc1,active
13,C[C@@H]1CN([C@H](C)CO)C(=O)c2cc(NC(=O)C3CCCCC3)ccc2O[C@@H](C)CCCCO[C@H]1CN(C)C(=O)Nc1ccc2c(c1)OCO2,inactive
14,C[C@@H]1CN([C@@H](C)CO)C(=O)c2cc(-c3ccc(C(=O)N(C)C)cc3)cnc2O[C@@H]1CN(C)C(=O)CN(C)C,inactive
15,C[C@@H]1CCCCO[C@@H](CN(C)Cc2ccc(C(F)(F)F)cc2)[C@H](C)CN([C@@H](C)CO)C(=O)c2cc(NC(=O)C3CCCCC3)ccc2O1,inactive
16,COc1ccc(S(=O)(=O)N(C)C[C@@H]2Oc3c(NC(=O)Nc4c(C)noc4C)cccc3C(=O)N([C@H](C)CO)C[C@@H]2C)cc1,inactive
17,C[C@H]1CN([C@@H](C)CO)C(=O)c2cc(C3=CCCC3)cnc2O[C@H]1CN(C)C(=O)Nc1ccc(C(F)(F)F)cc1,active
18,CN(C)C(=O)[C@H]1[C@H](CO)[C@H]2Cn3c(ccc(C4=CCCC4)c3=O)[C@@H]1N2S(=O)(=O)c1cn(C)cn1,inactive
19,CC(C)CC#Cc1ccc2c(c1)O[C@H](CN(C)C(=O)NC1CCCC1)[C@H](C)CN([C@H](C)CO)S2(=O)=O,inactive
20,O=C(C[C@H]1C[C@H]2c3cc(NS(=O)(=O)c4ccc(F)cc4)ccc3O[C@H]2[C@@H](CO)O1)NCc1cccnc1,inactive
21,C[C@H](CO)N1C[C@H](C)[C@@H](CN(C)Cc2ccc(Cl)c(Cl)c2)OCCCC[C@H](C)Oc2ccc(NS(=O)(=O)c3ccc(F)cc3)cc2C1=O,inactive
22,COc1ccc(CN(C)C[C@@H]2OCCCC[C@@H](C)Oc3ccc(NC(=O)Nc4ccc5c(c4)OCO5)cc3C(=O)N([C@H](C)CO)C[C@H]2C)cc1,inactive
23,COc1ccc(NC(=O)N(C)C[C@@H]2Oc3ccc(NC(=O)CCN4CCOCC4)cc3C(=O)N([C@@H](C)CO)C[C@@H]2C)cc1,inactive

row,Structure (SMILES),cytotoxicity call
1,O=C(NCc1nc2ccccc2[nH]1)C1=C[C@H](c2ccc(Br)cc2)C[C@H](OCc2ccc(CO)cc2)O1,inactive
2,C[C@@H]1CCCCO[C@H](CN(C)Cc2ccc3c(c2)OCO3)[C@H](C)CN([C@H](C)CO)C(=O)c2cc(NC(=O)Nc3ccc(C(F)(F)F)cc3)ccc2O1,active
3,C[C@H]1CN([C@@H](C)CO)C(=O)Cc2cc(NC(=O)CCC(F)(F)F)ccc2O[C@H]1CN(C)Cc1ccc(C(F)(F)F)cc1,inactive
4,Cc1noc(C)c1NC(=O)N(C)C[C@@H]1Oc2ccc(NS(=O)(=O)c3c(C)noc3C)cc2C(=O)N([C@H](C)CO)C[C@@H]1C,inactive
5,CC(O)C(=O)O.CCOc1ccc2nc3cc(N)ccc3c(N)c2c1,active
6,CO[C@@H]1CN(C)C(=O)c2ccc(NC(=O)CC(F)(F)F)cc2OC[C@@H](C)N(C(=O)C2CCOCC2)C[C@@H]1C,inactive
7,COc1ccc(NC(=O)N(C)C[C@H]2Oc3ccc(NC(=O)CCN4CCOCC4)cc3C(=O)N([C@H](C)CO)C[C@@H]2C)cc1,inactive
8,COc1ccc(CN(C)C[C@H]2Oc3ccc(NC(=O)CCCCCC(=O)Nc4ccccc4N)cc3CC(=O)N([C@@H](C)CO)C[C@H]2C)cc1,active
9,C[C@@H]1CCCCO[C@@H](CN(C)C(=O)Nc2ccc(F)cc2)[C@H](C)CN([C@H](C)CO)C(=O)c2cc(NC(=O)Nc3ccccc3)ccc2O1,inactive
10,CNC[C@H]1OCCCC[C@@H](C)Oc2ccc(NC(=O)Nc3ccc(C(F)(F)F)cc3)cc2C(=O)N([C@H](C)CO)C[C@H]1C,inactive
11,C[C@H](CO)N1C[C@H](C)[C@H](CN(C)S(C)(=O)=O)Oc2cc(-c3ccc(F)cc3)ccc2S1(=O)=O,inactive
12,O=C(O)C=CC=Cc1ccccc1,inactive
13,CCOc1ccc(Nc2nc3c(=O)nc[nH]c3n2[C@H]2O[C@@H](CO)[C@@H](O)[C@@H]2O)cc1,inactive
14,C[C@H](CO)N1C[C@H](C)[C@H](CN(C)Cc2ccc(Cl)c(Cl)c2)Oc2ccc(NC(=O)Nc3ccc(C(F)(F)F)cc3)cc2C1=O,active
15,CC(C)NC(=O)Nc1ccc2c(c1)CC(=O)N([C@H](C)CO)C[C@@H](C)[C@H](CN(C)S(=O)(=O)c1ccc(F)cc1)O2,inactive
16,C[C@H](CO)N1C[C@H](C)[C@@H](CN(C)Cc2ccc(Cl)c(Cl)c2)Oc2ccc(NC(=O)Nc3ccc(F)cc3)cc2C1=O,inactive
17,C[C@@H]1CCCCO[C@H](CN(C)CC2CCCCC2)[C@H](C)CN([C@@H](C)CO)C(=O)c2cc(NC(=O)C3CCCCC3)ccc2O1,inactive
18,CC[n+]1oc(-c2ccccc2)cc1C,active
19,C[C@@H]1CCCCO[C@@H](CN(C)CC2CCCCC2)[C@H](C)CN([C@H](C)CO)C(=O)c2cc(NS(=O)(=O)c3ccccc3)ccc2O1,inactive
20,CNC[C@@H]1Oc2ccc(NC(=O)Cn3cnnn3)cc2CC(=O)N([C@@H](C)CO)C[C@@H]1C,inactive
21,CO[C@@H]1CN(C)C(=O)c2cc(NC(=O)c3cnccn3)ccc2OC[C@@H](C)N(CCC(F)(F)F)C[C@H]1C,inactive
22,COc1ccc(NC(=O)Nc2ccc3c(c2)C(=O)N([C@H](C)CO)C[C@H](C)[C@H](CN(C)Cc2ccccc2)OCCCC[C@@H](C)O3)cc1,inactive
23,O=C(O)c1cnns1,inactive

row,Structure (SMILES),cytotoxicity call
1,O=C(O)[C@H]1CCS(=O)(=O)C1,inactive
2,C[C@@H]1CCCCO[C@@H](CN(C)C(=O)Nc2ccc(C(F)(F)F)cc2)[C@H](C)CN([C@H](C)CO)C(=O)c2cc(NC(=O)NC3CCCCC3)ccc2O1,active
3,C[C@H](CO)N1C[C@H](C)[C@H](CN(C)Cc2ccc(C(F)(F)F)cc2)Oc2ccc(NC(=O)Nc3cccc4ccccc34)cc2C1=O,active
4,Cc1ccc(S(=O)(=O)Nc2ccc3c(c2)C(=O)N([C@@H](C)CO)C[C@H](C)[C@@H](CN(C)C(=O)Nc2cccc4ccccc24)OCCCC[C@H](C)O3)cc1,inactive
5,NCCN1C(=O)c2[nH]nc(-c3ccccc3)c2[C@H]1c1ccccc1,active
6,C[C@H](CO)N1C[C@H](C)[C@H](CN(C)Cc2ccc(Oc3ccccc3)cc2)Oc2ccc(NC(=O)NC3CCCCC3)cc2C1=O,inactive
7,C[C@@H]1CCCCO[C@H](CN(C)Cc2ccc(C(=O)O)cc2)[C@@H](C)CN([C@@H](C)CO)C(=O)c2cc(NC(=O)Cc3ccccc3)ccc2O1,inactive
8,O=C(Nc1cccc2cccnc12)[C@@H]1[C@H](c2ccc(C(F)(F)F)cc2)CC(=O)N1C(=O)OCc1ccccc1,inactive
9,C[C@@H]1CCCCO[C@H](CN(C)CC2CC2)[C@H](C)CN([C@@H](C)CO)C(=O)c2cc(NC(=O)Nc3cccc4ccccc34)ccc2O1,inactive
10,CC(C)[Si]1(C(C)C)O[C@@H](c2ccccc2)c2cc(C3CC3)nc(-c3ccc(Oc4ccccc4)cc3)c21,inactive
11,C[C@H]1CN([C@@H](C)CO)S(=O)(=O)c2ccc(C#Cc3ccncc3)cc2O[C@H]1CN(C)C(=O)c1ccncc1,active
12,C[C@H]1CN([C@@H](C)CO)C(=O)Cc2cc(NC(=O)Cn3cnnn3)ccc2O[C@H]1CN(C)Cc1ccc(-c2ccccc2)cc1,inactive
13,C[C@H](CO)N1C[C@H](C)[C@@H](CN(C)Cc2ccc(C(=O)Nc3ccccc3N)cc2)Oc2c(NC(=O)Nc3ccc(C(F)(F)F)cc3)cccc2C1=O,inactive
14,Cc1noc(C)c1NC(=O)Nc1ccc2c(c1)C(=O)N([C@@H](C)CO)C[C@@H](C)[C@H](CN(C)S(C)(=O)=O)O2,inactive
15,COCC#Cc1ccc2c(c1)O[C@H](CN(C)C(=O)C1CCCCC1)[C@@H](C)CN([C@@H](C)CO)S2(=O)=O,inactive
16,C[C@@H]1CN([C@H](C)CO)C(=O)Cc2cc(NS(=O)(=O)c3cn(C)cn3)ccc2O[C@@H]1CN(C)Cc1ccc2c(c1)OCO2,inactive
17,C[C@@H]1CN([C@H](C)CO)C(=O)Cc2cc(NC(=O)C3CC3)ccc2O[C@H]1CN(C)Cc1ccc2c(c1)OCO2,inactive
18,C[C@@H]1CN([C@H](C)CO)C(=O)c2cccc(NC(=O)c3ccc(-c4nccs4)cc3)c2O[C@@H]1CN(C)Cc1ccc(C(F)(F)F)cc1,active
19,C[C@@H]1CN([C@H](C)CO)C(=O)c2cccc(NC(=O)NC3CCCCC3)c2O[C@@H]1CN(C)Cc1ccc(C(F)(F)F)cc1,active
20,C[C@H](CO)N1C[C@H](C)[C@@H](CN(C)S(=O)(=O)c2ccccc2C#N)OCc2cnnn2CCCC1=O,inactive
21,C[C@H](CO)N1C[C@H](C)[C@H](CN(C)C(=O)c2ccccc2)OCCCC[C@H](C)Oc2ccc(NC(=O)Nc3cccc4ccccc34)cc2C1=O,inactive
22,C[C@@H]1CN([C@@H](C)CO)C(=O)c2cc(NC(=O)CCCN(C)C)ccc2O[C@H]1CN(C)Cc1ccncc1,inactive
